ssDAF-12 act: activates DAF-12 receptor from parasite S. stercoralis. HEK293 ssDAF-12/GRIP1 lit1-tk-luc reporter, luminescence; % of 3 µM dafachronic acid response. activation, % at 6.8 µM. 370,000 tested, 1% active;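 active means activation above the mean over all tested compounds plus 3 SD, cut at about 0.9% in these data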;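 further: 0% = DMSO-only wells and 100% = 3 µM delta7-dafachronic acid wells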
DAX1 inh-1: blocks DAX1 repression of SF-1 activated StAR promoter. HEK293T StAR-luciferase reporter, SF-1/DAX-1 repression relief. inhibition, % at 6.8 µM. 370,000 tested, 1.1% active;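 active means inhibition above the mean over all tested compounds plus 3 SD, cut at about 3.6% in these data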;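 further: 0% = DAX-1 cells with DMSO and 100% = cells lacking DAX-1 with DMSO; higher inhibition means more luminescence from relief of DAX-1 repression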
SMARCA2 act: activators of SMARCA2 function. MG213 cells, MMTV-luciferase reporter, dexamethasone, overnight. activation, % at 9.1 µM. 370,000 tested, 1% active; in the data active means activation above about 7.8%;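 further: 0% = vehicle wells and 100% = reference activator wells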
DAX1 inh-2: inhibitors of human orphan nuclear receptor DAX1 (NR0B1) | P51843 | HEK293 Gal4-DAX1 luciferase reporter, luminescence | inhibition, % at 6.75 µM | 340,000 tested, 0.99% active | AID 504766;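 active means inhibition above the mean over all tested compounds plus 3 SD, cut at about 4.2% in these data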;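 further: 0% = DAX1-transfected cells with DMSO and 100% = empty-vector control cells with DMSO; inhibition shows as a rise in luminescence from relieved DAX1 repression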
Target sequence (P51843 207-470 limits assumed): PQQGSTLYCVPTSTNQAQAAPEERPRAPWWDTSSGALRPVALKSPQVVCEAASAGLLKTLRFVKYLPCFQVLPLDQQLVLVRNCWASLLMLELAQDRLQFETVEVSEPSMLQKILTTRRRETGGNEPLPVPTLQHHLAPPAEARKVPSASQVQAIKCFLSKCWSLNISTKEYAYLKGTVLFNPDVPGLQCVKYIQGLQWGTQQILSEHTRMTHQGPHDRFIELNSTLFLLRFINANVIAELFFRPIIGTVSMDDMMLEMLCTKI
hcDAF-12 act: activators of H. contortus DAF-12 nuclear receptor. HEK293 hcDAF-12 lit1-tk-luc reporter, luminescence; 0% DMSO, 100% Δ7-dafachronic acid. activation, % at 6.8 µM. 370,000 tested, 1.4% active. AID 652067;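 active means activation above the mean of all tested compounds plus 3 SD, cut at about 5.5% in these data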;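 further: 100% = response to 3 µM Δ7-dafachronic acid high control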
hgDAF-12 ag: activates the H. glycines DAF-12 receptor ligand-binding domain; activation, % at 6.8 µM; AID 687014; 370,000 tested, 1.8% active; HEK293 GAL4-hgDAF12 UAS-luciferase reporter, agonist luminescence; normalized to butyrate control;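 active means activation above a cutoff set at the mean of all screened compounds plus 3 SD, cut at about 10% in these data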;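 further: 0% = DMSO wells and 100% = sodium butyrate wells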
An asterisk follows results filed as active; / = not tested or not shown. An excerpt weighted towards active compounds, which were near 4.8% of everything screened.

SMILES | ssDAF-12 act | DAX1 inh-1 | SMARCA2 act | DAX1 inh-2 | hcDAF-12 act | hgDAF-12 ag
COc1ccc(-c2nc(CC(=O)O)cs2)cc1 | -1 | -1 | 0 | 2 | -1 | 0
O=C(CSc1nccc(=O)[nH]1)c1cc2ccccc2o1 | 1.3* | 1 | 0 | 2 | 3 | 11*
COC(=O)C1=C(C)Nc2ccc(C)cc2S1 | 0 | 1 | 0 | 4.2* | 2 | 5
NC(=O)C1C(=O)c2ccccc2C1(C[N+](=O)[O-])c1ccccc1 (stereo not given) | 0 | 1 | -2 | 0 | 5.8* | -2
Cc1c(Cl)cccc1N=c1c([N+](=O)[O-])nn(-c2ccccc2)n1O | 0 | 0 | -3 | 0 | 5.6* | 2
Cc1cc(C)nc(/N=C(\N)N2CCCCCC2)n1 | -2 | 0 | -1 | 0 | -1 | 3
O=C(CCN1C(=O)/C(=C/c2ccccc2F)SC1=S)NCCCn1ccnc1 | -1 | 0 | -1 | 0 | 6.5* | 1
CCCS(=O)(=O)N1CCN(C2CCC(C)CC2)CC1 (stereo not given) | -2 | -1 | -1 | 5.7* | -1 | -2
Cc1nc2ccc(NC(=O)COc3ccccc3C)cc2s1 | -1 | 0 | 3 | 1 | -1 | 1
Nc1nc2ccccc2n1S(=O)(=O)c1ccc(Cl)cc1 | -1 | 4.2* | 1 | / | 0 | -1
Cc1ccc(-c2csc(-c3c[nH]c4ccccc34)n2)c(C)c1 | 0 | 1 | 2 | 2 | 1 | 9
CCNCc1ccc(OCc2ccccc2F)c(OC)c1 | -1 | 1 | 1 | 1 | 0 | 5
CC1(C)CC(=O)C2=C(C1)Nc1cc3c(cc1C2c1ccc(F)cc1)OCO3 (stereo not given) | -1 | 0 | 0 | 0 | 0 | 1
COc1ccccc1Cc1c(-c2ccc(C)cc2)nc2ccc(Cl)cn12 | 0 | 3.9* | 4 | / | 1 | 8
COc1ccc(NC(=S)NC(=O)C2CCCCC2)cc1 | -1 | 3.8* | 3 | 2 | 1 | 4
Cc1cc(C(N)=O)c2ccccc2n1 | -1 | -1 | -2 | -1 | -2 | 0
Cc1ccc(NC(=O)N(C2=NCC(C)S2)c2ccccc2)cc1 (stereo not given) | -1 | 1 | 1 | 2 | 1 | 7
N=c1c2c(ccn1CCCCc1ccccc1)Oc1ccc3ccccc3c1C2c1ccccc1 (stereo not given) | -1 | / | / | / | -2 | -4
O=C(O)c1cc(-c2ccc3c(c2)OCO3)nc2ccc(Cl)cc12 | 1 | 1 | 6 | 0 | 5.8* | 1
CC(CN1C(C)CCCC1C)OC(=O)c1ccccc1Cl (stereo not given) | -1 | 0 | -5 | -1 | -2 | -2
CCCC1CCC2(CCCN2CCOC(=O)Nc2ccc(F)cc2)CC1 (stereo not given) | -2 | / | / | / | -1 | 3
Cc1ccc(NNC(=O)C(=O)N2CCCCC2)cc1 | -2 | 2 | 0 | -1 | 4 | -1
Cc1ccc(S(C)(=O)=NC(=O)NC(=O)c2c(Cl)cccc2Cl)cc1 (stereo not given) | -1 | 0 | -2 | 4.9* | -1 | 1
COC(=O)C1=C(C)N(Cc2cccc(C(F)(F)F)c2)C(=NCC2CC2)NC1c1cccc(C(F)(F)F)c1 (stereo not given) | 0 | -1 | -11 | / | -1 | 1
COC(=O)C[C@@H]1CC[C@H]2[C@@H](COc3ccc(NC(=O)NC(C)C)cc3C(=O)N2C)O1 | -2 | 0 | 1 | / | -1 | 1
SMILES | ssDAF-12 act | DAX1 inh-1 | SMARCA2 act | DAX1 inh-2 | hcDAF-12 act | hgDAF-12 ag
Cc1noc(NS(=O)(=O)c2ccc(N/C=C\C(=O)c3cccc4ccccc34)cc2)c1C | 0 | 2 | 0 | 6.6* | 1 | 1
COc1ccc2[nH]c(-c3ccccc3)cc2c1 | 0 | 2 | 3 | 4.2* | 6.1* | 9
CC(=O)c1c(C(C)=O)c(C)n(NC(=O)c2ccncc2)c1C | -1 | -1 | -1 | 5.7* | 0 | -1
Cc1cccc(CC(=O)Nc2ccc(C(=O)N3CCCCC3)cc2)c1 | -1 | 2 | -4 | 0 | -1 | 3
CCc1ccc(N2CN=c3s/c(=C\c4ccccc4)c(=O)n3C2)cc1 | -2 | 0 | -1 | 5.3* | -3 | 1
CCOc1ccc(-n2c(SCC(=O)Nc3ccc(S(=O)(=O)Nc4cc(C)nc(C)n4)cc3)nnc2-c2ccco2)cc1 | -1 | 1 | 4 | / | -1 | -1
COc1ccc2c(c1)nc(-c1cccc(Br)c1)c(=O)n2C(c1ccccn1)c1nc2ccccc2[nH]1 (stereo not given) | 0.9* | 2 | 7.9* | / | 4 | 9
COc1cccc(N2CCN(c3ccc(N4C(=O)CCC4=O)cc3[N+](=O)[O-])CC2)c1 | -1 | -1 | 0 | 6.6* | -1 | 2
Cc1ccc(-c2nc3ccccc3s2)cc1NC(=S)NC(=O)/C=C/c1ccco1 | 0 | 2 | -1 | 1 | 3 | 6
Cc1ccc(/C=C2\C(=O)Nc3ccccc32)o1 | 0 | 0 | 0 | 1 | 5 | 2
O=C(N/N=C/c1ccccn1)c1ccc(NC(=O)c2cccc([N+](=O)[O-])c2)cc1 | -2 | -1 | 1 | / | -2 | 2
N#Cc1ccc(Cn2ccc3ccc(-c4ccc5ccn(C(=O)C6CC6)c5c4)cc32)cc1 | -2 | 0 | -2 | / | 1 | 2
Cc1cc(C)cc(NC(=O)c2cc(Cl)sc2Cl)c1 | -1 | 0 | -1 | -1 | -2 | 2
Cc1cc(N2CCOCC2)ccc1/C=C1\NC(=O)N(CC(=O)Nc2ccccc2C)C1=O | -1 | 0 | 2 | -1 | -2 | 0
CCCCNC(=O)Nc1nnc(-c2ccc(OCC)cc2)o1 | -1 | 0 | -3 | 5.5* | 1 | 1
Cc1ccc(-c2nnn(CC(=O)N(CC(=O)NC3CCCCC3)c3ccccc3F)n2)o1 | -2 | 0 | -2 | 4.2* | -1 | -1
Cc1ccc(NC(=O)COC(=O)c2ccccc2Nc2ccccc2)cc1 | -1 | 0 | -3 | -1 | 0 | -1
O=C(COC(=O)COc1cccc(C(F)(F)F)c1)Nc1ccc(N2CCOCC2)cc1 | -1 | -2 | 1 | 0 | 6.1* | 0
Cc1cc(-c2n[nH]c(=S)n2N=Cc2cccc(Oc3ccccc3)c2)n[nH]1 | -1 | 0 | -6 | / | -3 | 1
CC(Sc1nc2ccccc2[nH]1)C(=O)O (stereo not given) | 0 | 0 | -2 | 0 | 2 | 0
Cc1c(N2C(=O)c3ccc(Br)cc3C2=O)c(=O)n(-c2ccccc2)n1C | -1 | 0 | -5 | 5.4* | -1 | -2
Nc1ccccc1Nc1cc(-c2ccccc2)[nH]n1 | -1 | 2 | 0 | 1 | 6.0* | 10
